The source of these data is the supplement of paper PMC4709259.

SMILES strings stand for the structures. Counter-ions that a name gives are not always drawn. ± gives the standard deviation.

The test has as its system Jurkat. Put plainly: cell count relative to DMSO control (fraction of control); higher = more cells (less growth inhibition). The note with it: 48 h.
On to `CO[C@H]1/C=C/O[C@@]2(C)Oc3c(C)c(O)c4c(O)c(c5c(nc6cc(C)ccn65)c4c3C2=O)NC(=O)/C(C)=C\C=C\[C@H](C)[C@H](O)[C@@H](C)[C@@H](O)[C@@H](C)[C@H](OC(C)=O)[C@@H]1C` [Rifaximin] (concentration: 25 µM), for which the cell count worked out at 0.4 ± 0.12. In the case of `CN1C(=O)CC(C)(c2ccccc2)C1=O` (stereo not drawn) [Methsuximide] (concentration: 25 µM), the cell count was 0.752 ± 0.068. With `NCC[C@H](O)C(=O)N[C@@H]1C[C@H](N)[C@@H](O[C@H]2O[C@H](CN)[C@@H](O)[C@H](O)[C@H]2O)[C@H](O)[C@H]1O[C@H]1O[C@H](CO)[C@@H](O)[C@H](N)[C@H]1O` [Amikacin Disulfate] (concentration: 25 µM), the cell count came out at 0.921 ± 0.014. Regarding `CCC[C@@H]1C[C@@H](C(=O)N[C@@H]([C@H]2O[C@H](SC)[C@H](O)[C@@H](O)[C@H]2O)[C@@H](C)O)N(C)C1` [Lincomycin·HCl] (concentration: 25 µM), the cell count is 0.754 ± 0.11. As to `CO[C@H]1/C=C/O[C@@]2(C)Oc3c(C)c(O)c4c(O)c(c(/C=N/N5CCN(C)CC5)c(O)c4c3C2=O)NC(=O)/C(C)=C\C=C\[C@H](C)[C@H](O)[C@@H](C)[C@@H](O)[C@@H](C)[C@H](OC(C)=O)[C@@H]1C` [Rifampin (Rifampicin)] (concentration: 25 µM), the cell count was found to be 0.765 ± 0.035. `CCOC(=O)[C@H](CCc1ccccc1)N[C@H]1CCc2ccccc2N(CC(=O)O)C1=O` [Benazepril·HCl] (concentration: 25 µM) showed a cell count of 0.885 ± 0.035.

The compound `C=CC[C@@H]1/C=C(\C)C[C@H](C)C[C@H](OC)[C@H]2O[C@@](O)(C(=O)C(=O)N3CCCC[C@H]3C(=O)O[C@H](/C(C)=C/[C@@H]3CC[C@@H](O)[C@H](OC)C3)[C@H](C)[C@@H](O)CC1=O)[C@H](C)C[C@@H]2OC` [Tacrolimus (Fk506)] (concentration: 25 µM) had a cell count of 0.408 ± 0.045. With `O=C(O)CCCc1ccccc1` [Sodium Phenylbutyrate] (concentration: 25 µM), the cell count was 1.05 ± 0.12. `OC(c1cc(C(F)(F)F)nc2c(C(F)(F)F)cccc12)C1CCCCN1` (stereo not drawn) [Mefloquine·HCl] (concentration: 2.5 µM) displayed a cell count of 0.813 ± 0.087.

`COc1cc(CNC(=O)CCCC/C=C/C(C)C)ccc1O` [Capsaicin] (concentration: 25 µM) showed a cell count of 0.901 ± 0.08.

For `C[C@H](CCC(=O)O)[C@H]1CC[C@H]2[C@@H]3[C@H](O)C[C@@H]4C[C@H](O)CC[C@]4(C)[C@H]3CC[C@]12C` [Chenodiol (Chenodeoxycholic Acid)] (concentration: 25 µM), the cell count stood at 0.838 ± 0.13. Regarding `CCC1=C(C)CN(C(=O)NCCc2ccc(S(=O)(=O)NC(=O)N[C@H]3CC[C@H](C)CC3)cc2)C1=O` [Glimepiride] (concentration: 25 µM), the cell count was 0.859 ± 0.076.

`CCC1(c2ccccc2)C(=O)NCNC1=O` [Primidone] (concentration: 25 µM) displayed a cell count of 0.618 ± 0.18. To `CO[C@@]12[C@H](COC(N)=O)C3=C(C(=O)C(C)=C(N)C3=O)N1C[C@@H]1N[C@@H]12` [Mitomycin C] (concentration: 2.5 µM) belongs 0.257 ± 0.048; to `Nc1nc(O)c2ncn(CCC(CO)CO)c2n1` [Penciclovir] (concentration: 25 µM), 0.993 ± 0.053. On to `CCN(CC)CCOc1ccc(C(=C(Cl)c2ccccc2)c2ccccc2)cc1` [Clomiphene Citrate] (concentration: 25 µM), for which the cell count is 0.793 ± 0.056. In the case of `CC(C)(C(=O)c1cccnc1)c1cccnc1` [Metyrapone] (concentration: 25 µM) it was 0.924 ± 0.079. Turning to `C=CC(N)CCC(=O)O` (stereo not drawn) [Vigabatrin] (concentration: 25 µM), the cell count stood at 0.829 ± 0.075. `COC(=O)CCc1ccc(OCC(O)CNC(C)C)cc1` (stereo not drawn) [Esmolol] (concentration: 25 µM) came in with a cell count of 1.08 ± 0.12. `CO[C@@]1(NC(=O)C2SC(=C(C(N)=O)C(=O)O)S2)C(=O)N2C(C(=O)O)=C(CSc3nnnn3C)CS[C@@H]21` (stereo partly drawn) [Cefotetan Disodium] (concentration: 25 µM) came in with a cell count of 0.831 ± 0.075. To `N=C(N)N/N=C/c1c(Cl)cccc1Cl` [Guanabenz Acetate] (concentration: 25 µM) belongs 0.34 ± 0.13.

`Cc1[nH]c(=O)c(C#N)cc1-c1ccncc1` [Milrinone] (concentration: 25 µM) displayed a cell count of 0.361 ± 0.085.

In turn, `c1ccc2c(CC3=NCCN3)cccc2c1` [Naphazoline·HCl] (concentration: 25 µM) had a cell count of 0.864 ± 0.024.
